Measured values taken from the supplement of paper PMC4206461.
Unmarked numbers belong to inactive results.

System: Pseudomonas aeruginosa PA14 dppBCDF deletion mutant
Test: respiration area under curve with compound as sole nitrogen source, 24 h (OmniLog AUC (arbitrary units)); higher = more respiration / better utilisation as nitrogen source, active = 2000 or more; extreme values may be limits of the assay
Procedure: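 Biolog Phenotype MicroArray plates PM6-PM8: each di/tripeptide is the sole nitrogen source. Tetrazolium reduction was read in the OmniLog every 15 min for 24 h at 37°C and summarised as area under the respiration curve (arbitrary units). Values below 2000 count as no respiration. Strain is the dipeptide ABC transporter deletion mutant.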

Structure (SMILES) | respiration area under curve
N[C@@H](Cc1c[nH]c2ccccc12)C(=O)N[C@@H](CC(=O)O)C(=O)O (plate: PM7) | 0
CC(C)C[C@H](NC(=O)[C@@H]1CCCN1)C(=O)O (plate: PM7) | 626
CSCC[C@H](NC(=O)[C@@H](N)CCCN=C(N)N)C(=O)O (plate: PM6) | 9400 (active)
C[C@H](NC(=O)[C@@H](N)CCC(=O)O)C(=O)O (plate: PM8) | 51.5
CC[C@H](C)[C@H](N)C(=O)N[C@@H](CCSC)C(=O)O (plate: PM6) | 0
NC(CO)C(=O)NC(CCC(=O)O)C(=O)O (stereo not given) (plate: PM8) | 0
CC[C@H](C)[C@H](N)C(=O)N[C@H](C(=O)O)[C@@H](C)CC (plate: PM6) | 0
C[C@@H](O)[C@H](N)C(=O)N1CCC[C@H]1C(=O)O (plate: PM7) | 0
CC(C)C[C@H](N)C(=O)N[C@@H](CO)C(=O)O (plate: PM7) | 11800 (active)
CSCC[C@H](NC(=O)[C@@H](N)[C@@H](C)O)C(=O)O (plate: PM7) | 204
N[C@@H](CC(=O)O)C(=O)N[C@@H](Cc1c[nH]c2ccccc12)C(=O)O (plate: PM6) | 1260
NC(=O)CC[C@H](NC(=O)[C@@H](N)CO)C(=O)O (plate: PM8) | 558
NCC(=O)N[C@@H](Cc1ccc(O)cc1)C(=O)O (plate: PM6) | 216
CC[C@H](C)[C@H](N)C(=O)N[C@@H](CCCN=C(N)N)C(=O)O (plate: PM6) | 8420 (active)
CC(C)C[C@H](N)C(=O)N[C@@H](CCCN=C(N)N)C(=O)O (plate: PM6) | 8540 (active)
N[C@@H](CCC(=O)O)C(=O)N[C@@H](Cc1c[nH]c2ccccc12)C(=O)O (plate: PM6) | 728
N[C@@H](CO)C(=O)NCC(=O)O (plate: PM7) | 1360
CC(C)C[C@@H](N)C(=O)NCC(=O)O (plate: PM8) | 0
CC(C)C[C@H](NC(=O)[C@H](CC(C)C)NC(=O)[C@@H](N)CC(C)C)C(=O)O (plate: PM8) | 1800
CC(C)[C@H](NC(=O)[C@@H](N)CC(N)=O)C(=O)O (plate: PM6) | 4910 (active)

Structure (SMILES) | respiration area under curve
N[C@@H](Cc1ccc(O)cc1)C(=O)N[C@@H](Cc1ccc(O)cc1)C(=O)O (plate: PM7) | 4900 (active)
NC(=O)C[C@H](NC(=O)[C@@H](N)CO)C(=O)O (plate: PM8) | 10400 (active)
NC(Cc1c[nH]c2ccccc12)C(=O)NC(Cc1ccccc1)C(=O)O (stereo not given) (plate: PM7) | 14.8
NC(=O)C[C@H](NC(=O)[C@@H]1CCCN1)C(=O)O (plate: PM8) | 5910 (active)
NC(=O)CC[C@H](NC(=O)[C@@H](N)CCCN=C(N)N)C(=O)O (plate: PM6) | 9270 (active)
CC[C@H](C)[C@H](NC(=O)[C@@H](N)Cc1ccc(O)cc1)C(=O)O (plate: PM8) | 5950 (active)
CC(C)[C@H](N)C(=O)NCC(=O)O (plate: PM7) | 47.8
N[C@@H](CCC(=O)O)C(=O)N[C@@H](CC(=O)O)C(=O)O (plate: PM6) | 0
CC[C@H](C)[C@H](N)C(=O)N[C@@H](CC(C)C)C(=O)O (plate: PM8) | 924
C[C@H](NC(=O)[C@@H](N)[C@@H](C)O)C(=O)O (plate: PM7) | 3130 (active)
CC[C@H](C)[C@H](N)C(=O)NCC(=O)O (plate: PM6) | 0
N[C@@H](Cc1ccccc1)C(=O)N[C@@H](CO)C(=O)O (plate: PM7) | 1830
C[C@@H](O)[C@H](N)C(=O)N[C@@H](CCC(=O)O)C(=O)O (plate: PM7) | 34.2
CC(C)C[C@H](N)C(=O)N[C@@H](CC(N)=O)C(=O)O (plate: PM8) | 10700 (active)
C[C@H](N)C(=O)N[C@@H](CCC(=O)O)C(=O)O (plate: PM6) | 3750 (active)
NC(=O)CC[C@H](NC(=O)[C@@H]1CCCN1)C(=O)O (plate: PM7) | 1860
C[C@H](N)C(=O)N[C@@H](CCCN=C(N)N)C(=O)O (plate: PM6) | 9770 (active)
C[C@H](N)C(=O)N[C@@H](C)C(=O)N[C@@H](C)C(=O)O (plate: PM8) | 6480 (active)
CSCC[C@H](N)C(=O)N[C@@H](Cc1ccccc1)C(=O)O (plate: PM7) | 85
CC(C)C[C@H](NC(=O)CN)C(=O)O (plate: PM6) | 0
